For some of these results: Entries with a potency or affinity are not part of this list. Results filed as inconclusive are left out. This is one part of the list. Activity calls are given as the source filed them. Unless noted, the rule behind the calls is not given here.
How the values were obtained:
[1] = RMG-1 ovarian cancer cell viability loss – cherry-pick, dose response (AID 687029;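 active = signal drop whose fitted half-maximal concentration is at most twice the top valid dose, in every test run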;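 note: cells exposed to compound for 96 hours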)
[2] = IOSE-T80 viability loss, PAX8-independent line – cell-based, cherry-pick, selectivity assay for PAX8 inhibitor project, dose response (AID 687032;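 active = fitted half-maximal concentration for viability loss no higher than twice the top valid dose, in every repeat run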;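 note: cells exposed to compound for 96 h before reading; 0% = neutral control wells and -100% = 2 µM mitoxantrone kill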)
[3] = general cell-killing toxicity readout – plate reader, dry powder samples, cytotoxicity control for PAX8 inhibitor project, dose response (AID 743021)
[4] = toxicity toward immortalized ovarian surface epithelium – cell-based, plate reader, dry powder samples, cytotoxicity control for PAX8 inhibitor project, dose response (AID 743045);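 note: 0% = neutral control median and -100% = positive control median; more negative values mean more cell killing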
[5] = IGROV1 cell killing – plate reader, dry powder samples, PAX8 inhibitor project, dose response (AID 743043);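 note: more negative means fewer viable cells or more cytotoxicity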
[6] = A2780 cell killing – plate reader, dry powder samples, cytotoxicity control, dose response (AID 743046);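 note: 0% = neutral control wells and -100% = cytotoxic reference compound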
[7] = OVCAR8 cell viability loss – plate reader, dry powder samples, PAX8 project, dose response (AID 743197)
[8] = OVCAR-3 cell viability loss – plate reader, dry powder samples, PAX8 inhibitor project, dose response (AID 743044); conditions: max activity: at 35 µM, active compounds read low unless noted
[9] = A549 cell cytotoxicity, dose response, cytotoxicity control, plate reader, cherry-pick, antagonist series (AID 743412);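 note: 0% = neutral control wells and -100% = positive control wells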
[10] = toxicity toward HepG2 liver cells – cell-based, plate reader, cherry-pick, antagonist series, cytotoxicity control, dose response (AID 743416);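 note: 0% = neutral control wells and -100% = positive control wells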
[11] = biological target: Melanocortin receptor 4 (Homo sapiens) (UniProt P32245); assay: blockade of melanocortin 4 receptor signaling – cell-based, plate reader, cherry pick, counter-screen for LGR2 antagonist project, dose response (AID 743444)
[12] = small-molecule DNA binding by polarization – biochemical, fluorescence polarization, cherry-pick, counter-screen for EWS/Fli inhibitor project, dose response (AID 720586;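 active = fitted curve reaches a 35% signal fall AC35 below twice the sample's top valid tested dose, actives reach about 48 µM in these data; inactive = the rest, including activity in the rising direction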;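 note: 0% = neutral control median and -100% = 10 µM mitoxantrone control median; lower polarization ratio signals compound binding to DNA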)

C[C@@H]1CN([C@H](C)CO)C(=O)c2cc(NS(=O)(=O)c3cccs3)ccc2O[C@@H](C)CCCCO[C@@H]1CN(C)Cc1ccc(Cl)c(Cl)c1
inactive: outcome [1] | outcome [2] | outcome [3] | outcome [4]

C[C@H]1CN([C@@H](C)CO)S(=O)(=O)c2ccc(C#Cc3ccc(F)cc3)cc2O[C@H]1CN(C)C(=O)NC1CCCCC1
inactive: outcome [1] | outcome [2] | outcome [3] | outcome [5] | outcome [4] | outcome [6] | outcome [7]

C[C@H]1CCCCO[C@@H](CN(C)S(=O)(=O)c2ccccc2)[C@@H](C)CN([C@@H](C)CO)C(=O)c2cc(NC(=O)Nc3ccc(C(F)(F)F)cc3)ccc2O1
inactive: outcome [1] | outcome [2] | outcome [3] | outcome [4] | outcome [6]

COc1ccc2c3c(n(C)c2c1)[C@H](CO)N(Cc1ccccc1)CC31CCN(S(=O)(=O)c2ccc(C)cc2)CC1
inactive: outcome [1] | outcome [2] | outcome [3] | outcome [4]

C[C@@H]1CCCCO[C@H](CN(C)Cc2ccc(Cl)c(Cl)c2)[C@H](C)CN([C@@H](C)CO)C(=O)c2cc(NS(=O)(=O)c3ccc(Cl)cc3)ccc2O1
inactive: outcome [1] | outcome [2] | outcome [3] | outcome [4] | outcome [6]

C[C@@H]1CCCCO[C@@H](CN(C)C(=O)Nc2ccc(C(F)(F)F)cc2)[C@H](C)CN([C@H](C)CO)C(=O)c2cc(NS(=O)(=O)c3cccs3)ccc2O1
inactive: outcome [1] | outcome [2] | outcome [3] | outcome [4]

C[C@H]1CCCCO[C@H](CN(C)C(=O)Nc2ccc(C(F)(F)F)cc2)[C@@H](C)CN([C@@H](C)CO)C(=O)c2cc(NC(=O)Nc3ccccc3)ccc2O1
inactive: outcome [1] | outcome [2] | outcome [3] | outcome [4]

C[C@@H]1CN([C@@H](C)CO)C(=O)Cc2cc(NC(=O)Nc3ccccc3)ccc2O[C@H]1CN(C)Cc1ccc(Oc2ccccc2)cc1
inactive: outcome [1] | outcome [2] | outcome [3] | max activity [8] -64.8% | outcome [4] | outcome [6] | outcome [7]

C[C@@H]1CCCCO[C@H](CN(C)C(=O)Nc2ccc(C(F)(F)F)cc2)[C@@H](C)CN([C@@H](C)CO)C(=O)c2cc(NS(=O)(=O)c3ccc(Cl)cc3)ccc2O1
inactive: outcome [1] | outcome [2] | outcome [3] | outcome [4]

Cc1ccc(S(=O)(=O)N(C)C[C@H]2OCCCC[C@H](C)Oc3ccc(NS(=O)(=O)c4ccc(Cl)cc4)cc3C(=O)N([C@H](C)CO)C[C@@H]2C)cc1
inactive: outcome [1] | outcome [2] | outcome [3] | outcome [4] | outcome [6]

Cc1ccc(-c2ccc([C@H]3[C@H](CO)N4CCCCN(S(=O)(=O)c5cccc(C)c5)C[C@@H]34)cc2)cc1
inactive: outcome [1] | outcome [2] | outcome [3] | outcome [4] | outcome [6]

COc1ccc(S(=O)(=O)Nc2ccc3c(c2)C(=O)N([C@@H](C)CO)C[C@H](C)[C@@H](CN(C)C(=O)Nc2ccc(C(F)(F)F)cc2)OCCCC[C@@H](C)O3)cc1
inactive: outcome [1] | outcome [2] | outcome [3] | outcome [4]

C[C@@H]1CCCCO[C@H](CN(C)Cc2ccc(C(F)(F)F)cc2)[C@H](C)CN([C@H](C)CO)C(=O)c2cc(NS(=O)(=O)c3ccc(Cl)cc3)ccc2O1
inactive: outcome [1] | outcome [2] | outcome [3] | outcome [4]

C[C@@H]1CN([C@@H](C)CO)C(=O)Cc2cc(N(C)C)ccc2O[C@H]1CN(C)Cc1ccc(C(=O)Nc2ccccc2N)cc1
inactive: outcome [1] | outcome [2] | outcome [3] | outcome [4] | outcome [6]

C[C@H](CO)N1C[C@H](C)[C@@H](CN(C)Cc2ccc(C(F)(F)F)cc2)OCCCC[C@H](C)Oc2ccc(NS(=O)(=O)c3ccc(Cl)cc3)cc2C1=O
inactive: outcome [1] | outcome [2] | outcome [3] | outcome [4]

C[C@@H]1CN([C@H](C)CO)C(=O)c2cc(NS(=O)(=O)c3ccc(F)cc3)ccc2O[C@@H](C)CCCCO[C@H]1CN(C)Cc1ccc(C(F)(F)F)cc1
inactive: outcome [1] | outcome [2] | outcome [3] | outcome [4] | outcome [6]

Cc1ccc(S(=O)(=O)Nc2ccc3c(c2)C(=O)N([C@@H](C)CO)C[C@H](C)[C@@H](CN(C)C(=O)Nc2cccc4ccccc24)OCCCC[C@@H](C)O3)cc1
inactive: outcome [1] | outcome [2] | outcome [3] | outcome [5] | outcome [4] | outcome [6] | outcome [7]

CC(C)CC#Cc1ccc2c(c1)O[C@@H](CN(C)S(=O)(=O)c1ccc(F)cc1)[C@@H](C)CN([C@@H](C)CO)S2(=O)=O
inactive: outcome [1] | outcome [2] | outcome [3] | outcome [4] | outcome [6]

O=C(C[C@@H]1CC[C@@H]2[C@H](COC[C@@H](O)CN2C(=O)Nc2ccc(C(F)(F)F)cc2)O1)NC1Cc2ccccc2C1
inactive: outcome [1] | outcome [2] | outcome [3] | max activity [8] -24.5% | outcome [4] | outcome [6] | outcome [7]

COc1ccc(S(=O)(=O)Nc2ccc3c(c2)C(=O)N([C@H](C)CO)C[C@@H](C)[C@@H](CN(C)Cc2ccc(C(F)(F)F)cc2)OCCCC[C@H](C)O3)cc1
inactive: outcome [1] | outcome [2] | outcome [3] | outcome [5] | outcome [4] | outcome [6] | outcome [7]

C[C@@H]1CCCCO[C@@H](CN(C)S(=O)(=O)c2ccc(Cl)cc2)[C@H](C)CN([C@H](C)CO)C(=O)c2cc(NS(=O)(=O)c3ccc(Cl)cc3)ccc2O1
inactive: outcome [1] | outcome [2] | outcome [3] | outcome [4]

C[C@@H]1CN([C@@H](C)CO)C(=O)c2c(c3ccccc3n2C)-c2ccccc2CO[C@@H]1CN(C)S(=O)(=O)c1ccc(C(F)(F)F)cc1
inactive: outcome [1] | outcome [2] | outcome [3] | max activity [8] -38.5% | outcome [4] | outcome [6] | outcome [7]

C[C@@H]1CCCCO[C@@H](CN(C)Cc2ccc(C(F)(F)F)cc2)[C@@H](C)CN([C@@H](C)CO)C(=O)c2cc(NS(=O)(=O)c3ccc(Cl)cc3)ccc2O1
inactive: outcome [1] | outcome [2] | outcome [3] | outcome [4] | outcome [6]

Cn1nnnc1Sc1ncnc2scc(-c3ccc(F)cc3)c12
inactive: outcome [1] | outcome [2] | outcome [3] | outcome [8]

COc1cccc(-c2ccc3c(c2)[C@H]2[C@H](CCN2C(=O)c2ccccc2F)[C@H](CO)N3C)c1
inactive: outcome [1] | outcome [2] | outcome [3] | outcome [4] | outcome [6]

N#Cc1ccc(-c2ccc(C3[C@@H]4CN(C(=O)c5ccc6c(c5)OCO6)C[C@H]3N4)cc2)cc1 (stereo not given in full)
inactive: outcome [1] | outcome [2] | outcome [3] | outcome [5] | outcome [4] | outcome [6] | outcome [7]

C[C@H]1CCCCO[C@H](CN(C)C(=O)c2ccccc2)[C@@H](C)CN([C@@H](C)CO)C(=O)c2cc(NC(=O)Nc3ccc(C(F)(F)F)cc3)ccc2O1
inactive: outcome [1] | outcome [2] | outcome [3] | outcome [4] | outcome [6]

O=C(C[C@@H]1C[C@@H]2c3cc(NS(=O)(=O)c4ccc(F)cc4)ccc3O[C@@H]2[C@@H](CO)O1)NCc1ccc(Oc2ccccc2)cc1
inactive: outcome [1] | outcome [2] | outcome [5] | outcome [4]

COc1ccccc1C#Cc1ccc([C@H]2[C@H](C#N)N(C(=O)C3CCC3)[C@H]2CO)cc1
inactive: outcome [1] | outcome [2] | outcome [5] | outcome [6]

C[C@@H]1CN([C@@H](C)CO)S(=O)(=O)c2ccc(C#Cc3ccccc3F)cc2O[C@H]1CN(C)C(=O)Cc1ccccc1
inactive: outcome [1] | outcome [2] | outcome [5] | outcome [4] | outcome [6]

Cn1cnc(S(=O)(=O)N2C[C@@H]3N[C@H](C2)C3c2ccc(-c3ccccc3F)cc2)c1 (stereo not given in full)
inactive: outcome [1] | outcome [2] | outcome [3] | outcome [6]

N#C[C@@H]1[C@@H](c2ccc(C#Cc3ccccc3F)cc2)[C@H](CO)N1C(=O)C1CCCCC1
inactive: outcome [1] | outcome [2] | outcome [3] | outcome [6]

C[C@H](CO)N1C[C@H](C)[C@H](CN(C)Cc2ccc(C(=O)Nc3ccccc3N)cc2)Oc2ccc(N(C)C)cc2C1=O
inactive: outcome [1] | outcome [2] | outcome [3] | outcome [6]

O=C(C[C@H]1C[C@@H]2c3cc(NS(=O)(=O)c4ccc(F)cc4)ccc3O[C@@H]2[C@@H](CO)O1)N1CCc2ccccc2C1
inactive: outcome [1] | outcome [2] | outcome [5] | outcome [4] | outcome [6]

COc1cccc(-c2ccc(C3[C@@H]4CN(C(=O)C5CC5)C[C@H]3N4)cc2)c1 (stereo not given in full)
inactive: outcome [1] | outcome [2] | outcome [3] | outcome [4] | outcome [6] | outcome [9] | outcome [10] | outcome [11]

COc1ccc(S(=O)(=O)N(C)C[C@@H]2OCCCC[C@H](C)Oc3ccc(NS(=O)(=O)c4ccc(Cl)cc4)cc3C(=O)N([C@H](C)CO)C[C@@H]2C)cc1
inactive: outcome [1] | outcome [2] | outcome [5] | outcome [4] | outcome [6] | outcome [7]

Cc1ccc(S(=O)(=O)Nc2ccc3c(c2)C(=O)N([C@H](C)CO)C[C@@H](C)[C@@H](CN(C)Cc2ccc(C(F)(F)F)cc2)OCCCC[C@H](C)O3)cc1
inactive: outcome [1] | outcome [2] | outcome [3] | outcome [4] | outcome [7]

Cc1ccc(S(=O)(=O)Nc2ccc3c(c2)C(=O)N([C@H](C)CO)C[C@@H](C)[C@H](CN(C)Cc2ccc(C(F)(F)F)cc2)OCCCC[C@H](C)O3)cc1
inactive: outcome [1] | outcome [2] | outcome [4]

Oc1c(Cl)cc(Cl)c(Cl)c1Cc1c(O)c(Cl)cc(Cl)c1Cl
inactive: outcome [1] | AC35 [12] | outcome [3]

COc1cccc(C#Cc2ccc([C@H]3[C@@H](CO)N(C(=O)c4ccccn4)[C@H]3C#N)cc2)c1
inactive: outcome [1] | outcome [2] | outcome [4] | outcome [6]

C[C@H](CO)N1C[C@H](C)[C@H](CN(C)Cc2ccc3c(c2)OCO3)OCCCC[C@H](C)Oc2ccc(NC(=O)Nc3ccc(C(F)(F)F)cc3)cc2C1=O
inactive: outcome [1] | outcome [2] | outcome [5] | max activity [8] -20.3% [at 0.26 µM, active compounds read low] | outcome [4] | outcome [6] | outcome [7]

Source: PubChem BioAssay
